{
  "source": "PubChem BioAssay (NCI)",
  "note": "This is part of a sample that, as a whole, favours compounds with a hit. Of some 83,000 tested, about 20% had one in any assay.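 96-well plates, one dose, 48 hours. Percent growth reported; active if below 10.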 Activity calls are given as the source filed them.",
  "data": [
    {"test_system": "MDA-MB-468 breast", "test": "NCI-60 one-dose screen, 48 h (100 = growth as untreated, 0 = no growth, -100 = all killed)", "settings": "10 µM unless noted", "values": [
      {"smiles": "COc1cc2c(c(O)c1Br)C(=O)c1c(O)cc(C[C@H](C)O)cc1[C@H]2[C@H]1c2cc(C[C@H](C)O)cc(O)c2C(=O)c2c1cc(OC)c(Br)c2O", "growth": "-14.5% (active)"},
      {"smiles": "C#C[C@@]1(O)[C@@H](CO)O[C@@H](n2cc(Br)c3c(Cl)ccnc32)[C@@H]1O", "growth": "14% (inactive)"},
      {"smiles": "CC1/C=C/C=C/C=C/C=C/C=C/C=C/C=C/C(O[C@@H]2O[C@H](C)[C@H](O)[C@@H](O)[C@@H]2N)CC(O)C(C(=O)O)C(O)CC(=O)CC(O)CC(O)CC(O)CC(=O)CCCC(=O)CC(=O)OC1C(C)CC(C)C(O)CC(=O)c1ccc(N)cc1", "note": "(stereo not given in full)", "growth": "-89.7% (active)"},
      {"smiles": "C=C1[C@@H](O)C[C@H]2C(C)(C)C[C@H](Cl)C[C@]2(C)[C@H]1C[C@H](O)[C@H]1CC(=O)NC1=O", "growth": "-47.5% (active)"},
      {"smiles": "C=C=COc1cccc(/C(N)=N/C(N)=N/c2nc3ccccc3s2)c1", "growth": "102% (inactive)"},
      {"smiles": "CC(=O)[C@@H]1CC[C@]2(COS(=O)(=O)c3ccc(C)cc3)CC[C@]3(C)[C@H](CC[C@@H]4[C@@]5(C)CCCNC(C)(C)[C@@H]5CC[C@]43C)[C@@H]12", "growth": "20.2% (inactive)"},
      {"smiles": "COc1ccc(OC)c(NC=O)c1", "growth": "97% (inactive)"},
      {"smiles": "COc1ccc(Cc2cc(-c3ccccc3)nn(Cc3ccccc3)c2=O)cc1OC", "growth": "42.9% (inactive)"},
      {"smiles": "O=S(=O)(Nc1ccc(NS(=O)(=O)c2ccccc2)c(Cl)c1)c1ccccc1", "growth": "116% (inactive)"},
      {"smiles": "CCN1C(=O)N(CC)C2SC(N/N=C/C=C/c3ccccc3OC)=NC21", "note": "(stereo not given)", "growth": "36.8% (inactive)"},
      {"smiles": "CC(=O)Oc1ccccc1C(=O)Nc1ncc([N+](=O)[O-])s1", "growth": "36.9% (inactive)"},
      {"smiles": "CCN(CC)c1ccc(-c2cc(-c3cc(OC)c(OC)c(OC)c3)nc(N3CCOCC3)c2C#N)cc1", "growth": "32.9% (inactive)"},
      {"smiles": "COC(=O)[C@H](C(C)C)n1c(=O)c2cc(OC)c(OC)cc2c2cnc3[nH]ccc3c21", "growth": "36.5% (inactive)"},
      {"smiles": "N#C/C(=C\\c1ccc(Cl)cc1Cl)C(=O)Nc1ncc(Cc2ccc(Cl)c(Cl)c2)s1", "growth": "88.6% (inactive)"},
      {"smiles": "COc1ccc2c(c1)OC(N)=C(C#N)C2c1ccc(F)c(F)c1", "note": "(stereo not given)", "growth": "-24.4% (active)"},
      {"smiles": "Clc1ccc2c(NCCCN3CCN(c4nc(-n5ccnc5)nc5ccccc45)CC3)ccnc2c1", "growth": "106% (inactive)"},
      {"smiles": "Cc1c(Cc2ccccc2)c(=O)oc2c(C)c(OCc3n[nH]c(=S)o3)ccc12", "growth": "77.7% (inactive)"},
      {"smiles": "NC(=O)c1ccc[n+](Cc2ccc(Cl)cc2Cl)c1", "growth": "101% (inactive)"},
      {"smiles": "COc1nccc2c(Sc3ccccc3)nc(N)nc12", "growth": "112% (inactive)"},
      {"smiles": "CCCCCCCCn1ccc2cc(NC(=O)Cn3cc(CN4CCCCC4)nn3)ccc21", "growth": "-14.6% (active)"},
      {"smiles": "C[C@@H]1CC2C3C[C@H](F)C4=CC(=O)C=C[C@]4(C)[C@@]3(F)[C@@H](O)C[C@]2(C)[C@@]1(O)C(=O)CO", "note": "(stereo not given in full)", "growth": "102% (inactive)"},
      {"smiles": "COc1ccc(OC)c(/C=C/c2nnc(Nc3ccc(Cl)cc3)o2)c1", "growth": "66% (inactive)"},
      {"smiles": "CC(=O)N1C(=S)NC(=O)C1CC(C)C", "note": "(stereo not given)", "growth": "100% (inactive)"},
      {"smiles": "O=C1/C(=C/c2ccc(Cl)cc2)SC(=S)N1CCc1ccc(O)cc1", "growth": "73.1% (inactive)"},
      {"smiles": "COc1cc(-c2nn(-c3cccc(NC(=O)CCN4CCN(c5ccccc5)CC4)c3)cc2-c2ccncc2)ccc1Cl", "growth": "28.8% (inactive)"},
      {"smiles": "c1cc2cccc3c4cccc5cccc(c(c1)c23)c54", "growth": "101% (inactive)"},
      {"smiles": "CC12CCC3c4ccccc4CCC3(CO1)C2", "note": "(stereo not given)", "growth": "88.7% (inactive)"},
      {"smiles": "CN1CCN(Cc2ccc(/C=N/Nc3ccnc4cc(Cl)ccc34)cc2)CC1", "growth": "77.1% (inactive)"},
      {"smiles": "COc1ccc(-c2nc3sccn3c2-c2ccnc(NCCNS(=O)(=O)c3ccc(C(F)(F)F)cc3)n2)cc1", "growth": "30.2% (inactive)"},
      {"smiles": "COc1ccc(-c2nc3sc(-c4ccc(OC)cc4)c(-c4ccc(OC)cc4)n3c2/C=C/c2ccc(C(C)C)cc2)cc1", "growth": "98.9% (inactive)"},
      {"smiles": "CN(C)c1ccc(/C=C(\\C#N)c2cc3ccccc3n2C)cc1", "growth": "31.8% (inactive)"},
      {"smiles": "N#CN1CCC[C@H]1C(=O)N1CCc2c(-c3[nH]nc4ncccc34)cccc21", "growth": "-19% (active)"},
      {"smiles": "CCN(CC)CCCC(C)Nc1c(-c2ccccc2)cnc2cc(Cl)ccc12", "note": "(stereo not given)", "growth": "44.4% (inactive)"},
      {"smiles": "C#C[C@]1(O)CC[C@H]2[C@@H]3CC=C4c5nc(Nc6ccccc6[N+](=O)[O-])sc5CC[C@]4(C)[C@H]3CC[C@@]21C", "growth": "70.7% (inactive)"},
      {"smiles": "CCC(c1ccccc1)C(CC)c1ccc(O)c(O)c1", "note": "(stereo not given)", "growth": "90.9% (inactive)"}
    ]}
  ]
}
